# Test results: PubChem BioAssay (Tox21)
# Results filed as inconclusive are left out. A call without a number means that no potency is given here. The source made the active and inactive calls. Unless noted, calls follow the shape of the full dose curve.
# Assays:
# [1] = Nuclear factor erythroid 2-related factor 2/antioxidant responsive element (Nrf2/ARE) small molecule agonists: qHTS cell viability counter screen in human keratinocytes (AID 1919968; active = well fitted curve in the direction sought with a large enough effect in the repeat runs; an effect the other way counts as inactive or inconclusive; also: nearly all actives have a fitted effect of over 55% in size)
# Procedure, shortened: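 Measured as CellTiter-Fluor fluorescence, this readout tracks cytotoxicity in the same wells as the ARE-luciferase screen. HaCaT reporter cells (1,500/well) received compounds after a 5 h pre-incubation and were exposed for 23 h.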
# [2] = Nuclear factor erythroid 2-related factor 2/antioxidant responsive element (Nrf2/ARE) small molecule agonists: luciferase reporter gene qHTS assay in human keratinocytes (AID 1919969); also: nearly all actives have a fitted effect of over 35% in size
# [3] = molecular target: Gonadotropin-releasing hormone receptor (Homo sapiens) (UniProt P30968); test: Human gonadotropin-releasing hormone receptor (GnRHR) small molecule agonists, calcium flux assay in GnRHR-HEK293 cells (AID 1920063); also: nearly all actives have a fitted effect of over 35% in size
# Gonadotropin-releasing hormone receptor (Homo sapiens), sequence (P30968 whole entry, looked up): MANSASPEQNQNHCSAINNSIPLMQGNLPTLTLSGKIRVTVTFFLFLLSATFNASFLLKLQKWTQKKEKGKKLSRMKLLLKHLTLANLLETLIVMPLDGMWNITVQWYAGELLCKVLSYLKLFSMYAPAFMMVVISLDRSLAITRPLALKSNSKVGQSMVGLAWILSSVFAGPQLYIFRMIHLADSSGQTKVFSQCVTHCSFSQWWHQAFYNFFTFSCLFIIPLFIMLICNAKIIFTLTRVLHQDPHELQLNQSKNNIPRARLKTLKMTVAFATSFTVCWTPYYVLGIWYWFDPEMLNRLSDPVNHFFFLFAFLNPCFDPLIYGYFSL
# Procedure, shortened: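 Fluorescence kinetics (480 nm excitation, 540 nm emission; 3 min, 1 s steps) report calcium mobilisation in human GnRHR-HEK293 cells in agonist mode. Dye incubation: 1 h, 37 C.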
# [4] = molecular target: KiSS-1 receptor (Homo sapiens) (UniProt Q969F8); test: Human kisspeptin (KISS1R) small molecule agonists, calcium flux assay in KISS1R-HEK293 cells (AID 1920064; active = well fitted curve in the direction sought with a large enough effect in the repeat runs; an effect the other way counts as inactive or inconclusive)
# KiSS-1 receptor (Homo sapiens), sequence (Q969F8 whole entry, looked up): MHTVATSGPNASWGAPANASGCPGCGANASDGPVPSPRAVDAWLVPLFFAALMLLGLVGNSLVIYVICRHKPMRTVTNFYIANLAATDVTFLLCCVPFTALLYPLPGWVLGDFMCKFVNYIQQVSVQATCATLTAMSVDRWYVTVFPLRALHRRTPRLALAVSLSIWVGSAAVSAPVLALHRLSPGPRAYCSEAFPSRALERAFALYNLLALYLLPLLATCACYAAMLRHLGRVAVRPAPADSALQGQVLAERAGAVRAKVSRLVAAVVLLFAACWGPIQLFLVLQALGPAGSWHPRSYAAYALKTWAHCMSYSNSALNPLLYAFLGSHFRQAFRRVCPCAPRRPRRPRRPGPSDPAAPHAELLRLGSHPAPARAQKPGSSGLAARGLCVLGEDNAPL
# Procedure, shortened: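 Measures KISS1R agonism through calcium-sensitive dye fluorescence in stably transfected HEK293 cells, read for 3 min after pin-tool compound delivery; 15-point titrations in triplicate.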
# [5] = G protein-coupled receptor (GPCR) small molecule agonists, calcium flux assay: HEK293 wild type cell line counter screen (AID 1920065)
# Procedure, shortened: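 Readout: fluorescence at 480 nm excitation/540 nm emission, sampled at 1 s intervals for 3 min. Cells had been cultured 18 h, then dye-loaded 1 h at 37 C before compound or ATP addition.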
# [6] = p53 small molecule agonists, cell-based qHTS assay with human liver microsomes: qHTS cell viability counter screen (AID 1963579); also: nearly all actives have a fitted effect of over 45% in size
# Procedure, shortened: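 Metabolically activated exposure: compounds, human liver microsomes and NADPH (0.5 mg/mL final apiece) were added to p53RE-bla cells seeded 5 h earlier, left 16 h at 37 C, and then assessed for viability by CellTiter-Glo luminescence.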
# [7] = p53 small molecule agonists, cell-based qHTS assay with rat liver microsomes: qHTS cell viability counter screen (AID 1963580); also: nearly all actives have a fitted effect of over 45% in size
# Procedure, shortened: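 HCT-116 p53RE-bla, 4,000 cells/well, 5 h pre-incubation; cpd + rat liver microsomes 0.5 mg/mL + NADPH 0.5 mg/mL (final); 16 h, 37 C; CellTiter-Glo, 30 min RT; luminescence.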
# [8] = p53 small molecule agonists, cell-based qHTS assay: qHTS cell viability counter screen (AID 1963581); also: nearly all actives have a fitted effect of over 45% in size
# Procedure, shortened: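 In the same plates used for the p53 bla reporter, HCT-116 cells given compounds for 16 h at 37 C received CellTiter-Glo; luminescence was recorded 30 min later at room temperature.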
# [9] = molecular target: 5-hydroxytryptamine receptor 2A (Homo sapiens) (UniProt P28223); test: 5-hydroxytryptamine receptor 2A (HTR2A) small molecule antagonists, cell-based qHTS assay (AID 1963586); also: nearly all actives have a fitted effect of over 45% in size
# 5-hydroxytryptamine receptor 2A (Homo sapiens), sequence (P28223 whole entry, looked up): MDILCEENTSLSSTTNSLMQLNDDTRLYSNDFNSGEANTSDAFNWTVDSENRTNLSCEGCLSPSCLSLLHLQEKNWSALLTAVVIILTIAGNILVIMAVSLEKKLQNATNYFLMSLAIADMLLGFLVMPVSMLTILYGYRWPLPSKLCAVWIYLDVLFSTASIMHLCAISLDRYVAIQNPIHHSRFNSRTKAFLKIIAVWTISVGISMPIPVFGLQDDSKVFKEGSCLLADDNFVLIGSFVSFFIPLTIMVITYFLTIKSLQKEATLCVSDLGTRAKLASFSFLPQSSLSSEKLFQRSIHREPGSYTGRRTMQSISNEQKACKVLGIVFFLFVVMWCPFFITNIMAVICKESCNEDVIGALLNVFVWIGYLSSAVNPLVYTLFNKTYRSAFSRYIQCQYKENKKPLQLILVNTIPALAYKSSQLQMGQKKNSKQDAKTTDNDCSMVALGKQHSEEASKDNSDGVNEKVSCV
# Procedure, shortened: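 Antagonist-mode intracellular calcium assay: DOI (4 nM) added after 5 min compound pre-incubation at room temperature to dye-loaded HTR2A-CHO cells. Fluorescence followed for 3 min, sampled every second.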
# [10] = molecular target: 5-hydroxytryptamine receptor 2A (Homo sapiens) (UniProt P28223); test: 5-hydroxytryptamine receptor 2A (HTR2A) small molecule agonists, cell-based qHTS assay (AID 1963587); also: nearly all actives have a fitted effect of over 30% in size
# Procedure, shortened: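 Kinetic calcium-flux fluorescence (2 min, 1 sec intervals) after compound addition in agonist mode. HTR2A-CHO cells were cultured 18 h, then dye-loaded 1 h at 37 C.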
# [11] = molecular target: Muscarinic acetylcholine receptor M1 (Homo sapiens) (UniProt P11229); test: Cholinergic receptor muscarinic 1 (CHRM1) small molecule antagonists, cell-based qHTS assay (AID 1963588); also: nearly all actives have a fitted effect of over 40% in size; also: potency is read from the fitted curve at half-maximal effect
# Muscarinic acetylcholine receptor M1 (Homo sapiens), sequence (P11229 whole entry, looked up): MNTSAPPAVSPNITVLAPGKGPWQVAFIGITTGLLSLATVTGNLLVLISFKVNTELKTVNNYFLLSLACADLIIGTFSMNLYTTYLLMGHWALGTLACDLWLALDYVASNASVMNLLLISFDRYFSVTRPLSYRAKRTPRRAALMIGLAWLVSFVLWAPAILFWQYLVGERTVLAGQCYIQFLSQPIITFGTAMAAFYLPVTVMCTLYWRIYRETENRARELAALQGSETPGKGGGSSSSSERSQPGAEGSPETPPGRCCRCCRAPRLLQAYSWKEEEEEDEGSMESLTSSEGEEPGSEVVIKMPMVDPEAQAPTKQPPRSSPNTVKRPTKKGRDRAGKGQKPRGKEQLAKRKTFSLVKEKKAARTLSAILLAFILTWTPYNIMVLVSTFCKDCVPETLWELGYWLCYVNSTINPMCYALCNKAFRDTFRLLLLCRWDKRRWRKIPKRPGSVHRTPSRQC
# Procedure, shortened: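 CHRM1-CHO calcium-flux assay, antagonist mode. Cells were seeded 18 h, dye-loaded 1 h at 37 C and given compound for 5 min at RT, then acetylcholine was added at 50nM. FDSS fluorescence was read 3 min; 15 concentrations, three runs.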
# [12] = molecular target: Muscarinic acetylcholine receptor M1 (Homo sapiens) (UniProt P11229); test: Cholinergic receptor muscarinic 1 (CHRM1) small molecule agonists, cell-based qHTS assay (AID 1963589); also: nearly all actives have a fitted effect of over 35% in size
# Procedure, shortened: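 Each compound was tested at 15 concentrations across three independent runs on dye-loaded CHO cells stably expressing human CHRM1, reading intracellular calcium fluorescence kinetically at 1 sec intervals.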
# [13] = cAMP Responsive Elements (CRE) small molecule agonists, cell-based qHTS assay (AID 1963590)
# Procedure, shortened: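 Cell line: CRE-bla HEK 293T; medium DMEM/10% dialyzed FBS/0.1 mM NEAA/1 mM pyruvate/25 mM HEPES; 3 h compound exposure; beta-lactamase FRET readout after 2 h substrate loading at RT.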
# [14] = cAMP Responsive Elements (CRE) small molecule antagonists, cell-based qHTS assay (AID 1963591; active = well fitted inhibition curve with a large enough effect in the signal ratio in the repeat runs, not every such curve was filed as active; the % refers to the signal ratio)
# Procedure, shortened: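 Inhibition of NKH477-driven (0.25 uM final) CRE-beta-lactamase signal in HEK293T cells, 3 h compound exposure at 37 °C, detected by FRET substrate fluorescence.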
# [15] = molecular target: Beta-2 adrenergic receptor (Homo sapiens) (UniProt P07550); test: Adrenergic beta2 receptor (ADRB2) small molecule antagonists, cell-based qHTS assay (AID 1963592); also: series mostly up to about 92 µM; nearly all actives have a fitted effect of over 50% in size
# Beta-2 adrenergic receptor (Homo sapiens), sequence (P07550 whole entry, looked up): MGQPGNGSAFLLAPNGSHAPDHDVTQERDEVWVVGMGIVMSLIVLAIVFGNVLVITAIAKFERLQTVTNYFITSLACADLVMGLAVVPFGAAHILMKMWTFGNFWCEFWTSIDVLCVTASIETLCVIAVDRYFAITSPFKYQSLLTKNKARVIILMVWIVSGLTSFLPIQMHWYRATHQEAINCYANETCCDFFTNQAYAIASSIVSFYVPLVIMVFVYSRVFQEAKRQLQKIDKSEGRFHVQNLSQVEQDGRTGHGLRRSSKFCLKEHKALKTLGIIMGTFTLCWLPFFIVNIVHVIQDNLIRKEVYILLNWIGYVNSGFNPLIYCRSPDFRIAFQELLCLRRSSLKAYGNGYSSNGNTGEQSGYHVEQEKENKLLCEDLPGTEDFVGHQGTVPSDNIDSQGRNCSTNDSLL
# Procedure, shortened: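 Cells (CHO, stable ADRB2 overexpression) incubated 18-20hr at 37C; compounds added from DMSO; agonist mix (1nM isoproterenol, 100uM IBMX, 25uM Ro-20-1724) added; 0.5hr RT; d2-cAMP and anti-cAMP-cryptate added; 1hr RT; 665/615 nm read.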
# [16] = molecular target: D(2) dopamine receptor (Homo sapiens) (UniProt P14416); test: Dopamine D2 receptor (DRD2) small molecule agonists, cell-based qHTS assay (AID 1963594); also: nearly all actives have a fitted effect of over 35% in size; also: potency is read from the fitted curve at half-maximal effect
# D(2) dopamine receptor (Homo sapiens), sequence (P14416 whole entry, looked up): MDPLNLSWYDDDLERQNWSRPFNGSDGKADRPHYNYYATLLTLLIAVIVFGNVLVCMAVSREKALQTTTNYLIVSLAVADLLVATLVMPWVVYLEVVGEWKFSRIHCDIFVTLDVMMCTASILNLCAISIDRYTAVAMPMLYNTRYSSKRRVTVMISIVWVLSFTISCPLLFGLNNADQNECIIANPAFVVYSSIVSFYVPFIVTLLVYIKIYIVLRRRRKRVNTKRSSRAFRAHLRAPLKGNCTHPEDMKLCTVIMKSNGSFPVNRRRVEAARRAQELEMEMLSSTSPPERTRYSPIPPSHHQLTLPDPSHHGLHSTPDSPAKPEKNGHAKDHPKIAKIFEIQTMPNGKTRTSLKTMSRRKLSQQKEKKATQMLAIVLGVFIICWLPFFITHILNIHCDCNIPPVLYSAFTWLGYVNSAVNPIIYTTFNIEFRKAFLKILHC
# Procedure, shortened: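 cAMP accumulation in DRD2-HEK293 cells measured by HTRF after 1 h detection; compounds added 10 min before NKH477 (200nM […]) forskolin-analogue stimulation, 30 min at room temperature, with Ro20-1724 present at 0.1 mM final.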
# [17] = molecular target: D(2) dopamine receptor (Homo sapiens) (UniProt P14416); test: Dopamine D2 receptor (DRD2) small molecule antagonists, cell-based qHTS assay (AID 1963595; active = well fitted inhibition curve with a large enough effect in the signal ratio in the repeat runs, with a control signal flat; the % refers to the signal ratio)
# Procedure, shortened: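 HTRF cAMP read-out at 665 and 620 nm emission (340 nm excitation). Antagonist mode: compounds were tested against 12 nM quinpirole in DRD2-HEK293 cells, with 200 nM NKH477 raising cAMP and 0.1 mM Ro20-1724 blocking its breakdown.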
# [18] = molecular target: Beta-2 adrenergic receptor (Homo sapiens) (UniProt P07550); test: Adrenergic beta2 receptor (ADRB2) small molecule agonists, cell-based qHTS assay (AID 1963593);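 also: CHO cells stably overexpressing human ADRB2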
# Procedure, shortened: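 CHO cells stably over-expressing ADRB2 were plated overnight at 37C, then dosed with compounds plus a stimulation mix containing 100uM IBMX and 25uM Ro-20-1724 for 0.5hr at room temperature. cAMP was measured by HTRF competition, 1hr.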
Compound,Potency [1],Potency [2],Potency [3],Potency [4],Potency [5],Potency [6],Potency [7],Potency [8],Potency [9],Potency [10],Potency [11],Potency [12],Potency [13],Potency [14],Potency [15],Potency [16],Potency [17],Potency [18]
NNCc1ccccc1,inactive,inactive,inactive,inactive,inactive,inactive,inactive,inactive,inactive,inactive,inactive,inactive,inactive,inactive,inactive,inactive,inactive,–
CCOP(=S)(OCC)Oc1ccc(S(C)=O)cc1 (stereo not given),inactive,inactive,inactive,inactive,inactive,inactive,inactive,inactive,inactive,inactive,inactive,inactive,inactive,inactive,inactive,inactive,inactive,inactive
C#CC(C)(C)O,inactive,inactive,inactive,inactive,inactive,inactive,inactive,inactive,inactive,inactive,inactive,inactive,inactive,inactive,inactive,inactive,inactive,inactive
CCCSP(=O)(OCC)Oc1ccc(Br)cc1Cl (stereo not given),inactive,inactive,inactive,inactive,inactive,inactive,inactive,inactive,inactive,inactive,inactive,inactive,inactive,–,inactive,inactive,inactive,–
CCC1(c2ccccc2)C(=O)N(COC)C(=O)N(COC)C1=O,inactive,inactive,inactive,inactive,inactive,inactive,inactive,inactive,inactive,inactive,inactive,inactive,inactive,inactive,inactive,10.6 µM (active),inactive,inactive
CCOC1Oc2ccc(OS(C)(=O)=O)cc2C1(C)C (stereo not given),inactive,inactive,inactive,inactive,inactive,inactive,inactive,inactive,inactive,inactive,inactive,inactive,inactive,inactive,inactive,inactive,inactive,inactive
O=C(N[C@H]1CN2CCC1CC2)c1ccc2c(c1)OCCO2,inactive,inactive,inactive,inactive,inactive,inactive,inactive,inactive,inactive,inactive,inactive,inactive,inactive,–,inactive,inactive,inactive,inactive
CC[C@H](O)C(C[C@H](C)N(C)C)(c1ccccc1)c1ccccc1,inactive,inactive,inactive,inactive,inactive,inactive,inactive,inactive,inactive,inactive,34.1 µM (active),inactive,inactive,inactive,inactive,inactive,inactive,inactive
